Records with an inconclusive call do not appear. Active and inactive are the calls of the source. How the source made its calls, unless noted: active means hit-call score of the fitted dose curve at least 0.9, where 1 is the maximum; inconclusive means response in the unintended direction; inactive means score below 0.9.
How the values were obtained:
[1] = ATG_TCF_b_cat_CIS: Attagene CIS-FACTORIAL HepG2 Assay for human T-Cell-Factor with beta-catenin (TCF/b-cat) (AID 2282965; active means hit-call score of the fitted dose curve at least 0.9, where 1 is the maximum; inactive means score below 0.9); settings: HepG2 TCF/beta-catenin cis-reporter transcription, actives raise or lower the signal
How it was run: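 HepG2 cells transiently transfected with cis-promoter-driven multiplexed reporter units; reporter mRNA measured 24 h after dosing by RT-PCR, FAM labelling, HpaI digestion and capillary electrophoresis. Bidirectional fitting relative to DMSO baseline.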

[2] = ATG_TGFb_CIS: Attagene CIS-FACTORIAL HepG2 Assay for human Transforming Growth Factor (TGF) (AID 2282967; active means hit-call score of the fitted dose curve at least 0.9, where 1 is the maximum; inactive means score below 0.9); settings: HepG2 Attagene CIS TGFb reporter, mRNA transcription; actives raise or lower the signal
How it was run: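 Endogenous TGFB1-linked transcription factor activity read as reporter mRNA via RT-PCR and capillary electrophoresis, 24 h after dosing transiently transfected HepG2 cells. Gain or loss of signal fitted relative to DMSO.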

[3] = ATG_VDRE_CIS: Attagene CIS-FACTORIAL HepG2 Assay for human Vitamin D Receptor Element (VDRE) (AID 2282968; active means hit-call score of the fitted dose curve at least 0.9, where 1 is the maximum; inactive means score below 0.9); settings: HepG2 VDRE cis-reporter transcription, actives raise or lower the signal
How it was run: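 Transient MRTU transfection of HepG2, 24 h compound exposure. Readout: reporter transcripts via RT-PCR and capillary electrophoresis, fluorescence. Bidirectional fit vs DMSO.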

[4] = biological target: X-box-binding protein 1 (Homo sapiens) (UniProt P17861); assay: ATG_Xbp1_CIS: Attagene CIS-FACTORIAL HepG2 Assay for human X-box Binding Protein 1 (XBP1) (AID 2282972; active means hit-call score of the fitted dose curve at least 0.9, where 1 is the maximum; inactive means score below 0.9); settings: HepG2 XBP1 cis-element reporter, Attagene multiplex; actives raise or lower the signal
How it was run: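 Reporter transcripts were quantified by RT-PCR with fluorescent primer extension and capillary electrophoresis after 24 h chemical exposure. Cells: transiently transfected HepG2 carrying cis-regulated reporter constructs; data fitted bidirectionally relative to DMSO.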

[5] = ATG_GAL4_TRANS: Attagene TRANS-FACTORIAL HepG2 Assay for GAL4 (Internal Marker) (AID 2282976); settings: HepG2 Attagene TRANS GAL4 internal marker reporter
How it was run: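 Fluorescence from capillary electrophoresis of labelled RT-PCR products quantifies reporter mRNA induction after 24 h dosing of HepG2 cells carrying transfected GAL4-UAS reporter transcription units. Vehicle DMSO serves as baseline.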

[6] = biological target: Bile acid receptor (Homo sapiens) (UniProt Q96RI1); assay: ATG_FXR_TRANS: Attagene TRANS-FACTORIAL HepG2 Assay for Farnesoid X Receptor (FXR) (AID 2282979); settings: HepG2 Attagene TRANS FXR-GAL4 reporter transcription;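 further: hits raise reporter mRNA above DMSO so AC50 marks FXR activation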
How it was run: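 Chimeric FXR-GAL4 activity in transiently transfected human HepG2 liver cells is scored as induction of reporter mRNA after 24 h of dosing. Detection uses RT-PCR with fluorescent labelling and capillary electrophoresis, with DMSO serving as baseline.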

[7] = biological target: Oxysterols receptor LXR-alpha (Homo sapiens) (UniProt Q13133); assay: ATG_LXRa_TRANS: Attagene TRANS-FACTORIAL HepG2 Assay for human Liver X Receptor alpha (LXRa) (AID 2282980); settings: HepG2 Attagene TRANS reporter, LXRa transactivation
How it was run: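 Transient HepG2 transfectants, 24 h dosing, RT-PCR/CE mRNA reporter quantitation; gain-of-signal vs DMSO.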

[8] = biological target: Oxysterols receptor LXR-beta (Homo sapiens) (UniProt P55055); assay: ATG_LXRb_TRANS: Attagene TRANS-FACTORIAL HepG2 Assay for human Liver X Receptor beta (LXRb) (AID 2282981); settings: HepG2 Attagene TRANS GAL4-LXRb reporter, mRNA
How it was run: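 Readout: fluorescent reporter mRNA fragments resolved by capillary electrophoresis after RT-PCR. System: transiently transfected human HepG2, exogenous LXRb-Gal4 chimera driving GAL4-UAS reporter, 24 h dosing. Activity fitted upward against DMSO baseline.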

[9] = biological target: Hepatocyte nuclear factor 4-alpha (Homo sapiens) (UniProt P41235); assay: ATG_HNF4a_TRANS: Attagene TRANS-FACTORIAL HepG2 Assay for human Hepatocyte Nuclear Factor 4 alpha (HNF4a) (AID 2282982); settings: HepG2 HNF4a transactivation reporter, mRNA readout
How it was run: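 Transient MRTU transfection of HepG2, 24 h dosing. Readout: reporter mRNA via RT-PCR + capillary electrophoresis, fluorescence; activity fit upward relative to DMSO control.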

[10] = ATG_M_06_TRANS: Attagene TRANS-FACTORIAL HepG2 Assay for M06 Transcription Factor (Internal Marker) (AID 2282983); settings: HepG2 Attagene TRANS M06 internal marker reporter
How it was run: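 Human liver HepG2 cells bearing transiently transfected chimeric NR-GAL4 reporter units were treated with chemicals for 24 h. Total RNA was reverse-transcribed, reporter sequences amplified and labelled, then quantified by capillary electrophoresis. Activity was fitted upward relative to DMSO.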

[11] = ATG_M_32_TRANS: Attagene TRANS-FACTORIAL HepG2 Assay for M32 Transcription Factor (Internal Marker) (AID 2282984); settings: HepG2 Attagene TRANS M32 internal marker reporter;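 further: transcript level of a background control reporter unit measured by RT-PCR and capillary electrophoresis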
How it was run: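 Read-out: fluorescent reporter cDNA fragments resolved by capillary electrophoresis after RT-PCR of total RNA. Transfected HepG2 cells were exposed to chemical for 24 h. Activity scored in the positive direction relative to DMSO.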

[12] = biological target: Nuclear receptor subfamily 4 group A member 2 (Homo sapiens) (UniProt P43354); assay: ATG_NURR1_TRANS: Attagene TRANS-FACTORIAL HepG2 Assay for human Nuclear Receptor Related Protein 1 (NURR1) (AID 2282985); settings: HepG2 Attagene TRANS reporter, mRNA readout
How it was run: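 Read-out: reporter mRNA induction by RT-PCR plus capillary electrophoresis with fluorescence detection, after 24 h dosing of transfected HepG2 cells. Exogenous NR-Gal4 chimera activity drives GAL4-UAS reporter; activity fitted upward versus DMSO.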

[13] = biological target: Transcriptional activator Myb (Homo sapiens) (UniProt P10242); assay: ATG_Myb_CIS: Attagene CIS-FACTORIAL HepG2 Assay for human Myeloblastosis (Myb) Proto-Oncogene Transcription Factor (AID 2282986; active means hit-call score of the fitted dose curve at least 0.9, where 1 is the maximum; inactive means score below 0.9); settings: HepG2 Attagene CIS-FACTORIAL Myb reporter transcription; actives raise or lower the signal
How it was run: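 Fluorescence signals from capillary electrophoresis of RT-PCR-amplified reporter cDNA give the read-out. Cells: HepG2 transfected with multiple cis-regulated reporter units. Exposure lasts 24 hours; DMSO defines baseline for gain or loss of signal.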

[14] = biological target: Steroid hormone receptor ERR1 (Homo sapiens) (UniProt P11474); assay: ATG_ERRa_TRANS: Attagene TRANS-FACTORIAL HepG2 Assay for human Estrogen-Related Receptor alpha (ERRa) (AID 2282971); settings: HepG2 Attagene TRANS reporter, ERRa transactivation
How it was run: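 HepG2 cells were transiently transfected with multiple GAL4-UAS reporter units, then dosed with compound for 24 h. Total RNA was reverse-transcribed, reporter cDNA PCR-amplified and fluorescently labelled, and fragments resolved by capillary electrophoresis; induction was compared with DMSO.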

[15] = ATG_M_19_TRANS: Attagene TRANS-FACTORIAL HepG2 Assay for M19 Transcription Factor (Internal Marker) (AID 2282974); settings: HepG2 Attagene TRANS-FACTORIAL M19 internal marker reporter
How it was run: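 Measured here: internal-marker reporter transcript from HepG2 cells transfected with MRTUs, harvested at 24 h. cDNA PCR products were 6-FAM labelled by primer extension, cut with HpaI for 2 h at 37 C, and resolved by CE.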

[16] = biological target: Estrogen-related receptor gamma (Homo sapiens) (UniProt P62508); assay: ATG_ERRg_TRANS: Attagene TRANS-FACTORIAL HepG2 Assay for human Estrogen-Related Receptor gamma (ERRg) (AID 2282977); settings: HepG2 Attagene TRANS reporter, ERRg transactivation;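 further: hits increase reporter signal over DMSO so potencies reflect activators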
How it was run: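 Exogenous NR-Gal4 chimera activity was assessed in HepG2 cells bearing transfected GAL4-UAS reporters. After 24 h dosing, total RNA underwent RT-PCR, fluorescent primer extension and HpaI digestion before capillary electrophoresis, with gain of signal scored against DMSO.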

[17] = biological target: Glucocorticoid receptor (Homo sapiens) (UniProt P04150); assay: ATG_GR_TRANS: Attagene TRANS-FACTORIAL HepG2 Assay for human Glucocorticoid Receptor (GR) (AID 2282978); settings: HepG2 Attagene TRANS GR reporter, mRNA transcription;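 further: activators score as hits since higher reporter transcript over DMSO is fitted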
How it was run: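 Measurement of GAL4-UAS-driven reporter mRNA in human HepG2 liver cells 24 h post-dosing, using RT-PCR with fluorescent labelling and capillary electrophoresis; the transfected constructs report exogenous NR-GAL4 chimera activity, fitted upward against DMSO.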

[18] = biological target: Estrogen receptor (Homo sapiens) (UniProt P03372); assay: ATG_ERa_TRANS: Attagene TRANS-FACTORIAL HepG2 Assay for human Estrogen Receptor alpha (ERa) (AID 2282970); settings: HepG2 Attagene TRANS ERa GAL4 reporter, mRNA
How it was run: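 Transfected HepG2 cells carrying GAL4-UAS-driven reporter units were dosed for 24 hours. Total RNA was reverse-transcribed, reporter sequences PCR-amplified, FAM-labelled, HpaI-digested and resolved by capillary electrophoresis. Increases over DMSO control defined activity.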

Measured: AC50

Chain of Nuclear receptor subfamily 4 group A member 2 (Homo sapiens) (P43354 whole entry, looked up, the tested form may be a part): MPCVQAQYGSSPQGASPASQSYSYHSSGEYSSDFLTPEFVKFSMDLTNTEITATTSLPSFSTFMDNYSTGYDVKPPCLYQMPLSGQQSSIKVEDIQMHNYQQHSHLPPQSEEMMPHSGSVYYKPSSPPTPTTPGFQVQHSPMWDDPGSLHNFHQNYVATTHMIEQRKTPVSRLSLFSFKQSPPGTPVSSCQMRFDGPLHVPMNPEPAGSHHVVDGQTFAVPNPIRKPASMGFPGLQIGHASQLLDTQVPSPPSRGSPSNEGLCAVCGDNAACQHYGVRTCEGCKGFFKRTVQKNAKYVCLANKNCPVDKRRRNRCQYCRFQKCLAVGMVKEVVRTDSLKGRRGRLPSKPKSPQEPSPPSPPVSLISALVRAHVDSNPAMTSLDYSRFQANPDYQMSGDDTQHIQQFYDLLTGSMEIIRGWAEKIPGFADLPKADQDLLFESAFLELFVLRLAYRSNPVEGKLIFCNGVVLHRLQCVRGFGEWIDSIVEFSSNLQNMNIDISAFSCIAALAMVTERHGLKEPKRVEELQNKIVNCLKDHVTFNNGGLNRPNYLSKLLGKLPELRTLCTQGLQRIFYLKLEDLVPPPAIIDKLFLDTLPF
Chain of Oxysterols receptor LXR-beta (Homo sapiens) (P55055 whole entry, looked up, the tested form may be a part): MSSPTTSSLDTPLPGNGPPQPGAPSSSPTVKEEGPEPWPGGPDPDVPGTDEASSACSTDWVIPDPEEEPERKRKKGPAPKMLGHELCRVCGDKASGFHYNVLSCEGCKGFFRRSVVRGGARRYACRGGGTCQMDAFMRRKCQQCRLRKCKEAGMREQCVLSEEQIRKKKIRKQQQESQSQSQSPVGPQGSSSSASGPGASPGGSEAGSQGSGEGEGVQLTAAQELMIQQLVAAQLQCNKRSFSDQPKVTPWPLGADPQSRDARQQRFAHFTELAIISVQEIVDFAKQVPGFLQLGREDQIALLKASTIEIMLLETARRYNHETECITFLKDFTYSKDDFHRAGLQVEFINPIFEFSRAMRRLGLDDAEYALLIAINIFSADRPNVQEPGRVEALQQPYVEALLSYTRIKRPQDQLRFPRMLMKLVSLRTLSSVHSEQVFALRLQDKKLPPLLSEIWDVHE
Chain of Transcriptional activator Myb (Homo sapiens) (P10242 whole entry, looked up): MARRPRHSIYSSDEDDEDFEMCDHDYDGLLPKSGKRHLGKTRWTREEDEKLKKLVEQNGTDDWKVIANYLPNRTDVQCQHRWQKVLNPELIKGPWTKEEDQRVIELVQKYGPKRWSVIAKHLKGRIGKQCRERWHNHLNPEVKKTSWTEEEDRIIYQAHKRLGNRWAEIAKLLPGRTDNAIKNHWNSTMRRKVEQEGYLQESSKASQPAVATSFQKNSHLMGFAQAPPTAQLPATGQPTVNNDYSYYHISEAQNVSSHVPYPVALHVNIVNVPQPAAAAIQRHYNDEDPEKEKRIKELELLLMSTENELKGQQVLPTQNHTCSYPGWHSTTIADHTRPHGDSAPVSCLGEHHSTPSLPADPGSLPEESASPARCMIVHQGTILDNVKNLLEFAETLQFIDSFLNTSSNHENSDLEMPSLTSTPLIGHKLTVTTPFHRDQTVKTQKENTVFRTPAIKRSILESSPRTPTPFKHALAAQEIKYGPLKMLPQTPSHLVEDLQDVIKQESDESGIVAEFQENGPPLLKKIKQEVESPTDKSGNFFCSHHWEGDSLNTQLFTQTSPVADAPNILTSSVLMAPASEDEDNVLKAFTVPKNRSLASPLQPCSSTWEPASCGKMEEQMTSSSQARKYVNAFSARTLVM
Chain of Bile acid receptor (Homo sapiens) (Q96RI1 whole entry, looked up, the tested form may be a part): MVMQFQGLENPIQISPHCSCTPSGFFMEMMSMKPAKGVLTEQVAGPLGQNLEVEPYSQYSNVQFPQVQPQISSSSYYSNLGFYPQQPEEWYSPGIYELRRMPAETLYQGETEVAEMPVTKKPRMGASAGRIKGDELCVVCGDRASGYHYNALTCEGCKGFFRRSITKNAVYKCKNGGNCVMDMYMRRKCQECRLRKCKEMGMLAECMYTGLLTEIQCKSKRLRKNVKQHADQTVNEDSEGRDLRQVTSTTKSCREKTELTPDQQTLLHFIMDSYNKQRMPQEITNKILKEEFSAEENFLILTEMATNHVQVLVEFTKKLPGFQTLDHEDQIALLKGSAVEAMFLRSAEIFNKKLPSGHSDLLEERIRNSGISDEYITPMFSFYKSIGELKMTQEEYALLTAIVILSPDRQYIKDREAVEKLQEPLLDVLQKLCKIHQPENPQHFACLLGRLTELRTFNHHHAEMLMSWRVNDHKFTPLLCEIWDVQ
Chain of Estrogen receptor (Homo sapiens) (P03372 whole entry, looked up, the tested form may be a part): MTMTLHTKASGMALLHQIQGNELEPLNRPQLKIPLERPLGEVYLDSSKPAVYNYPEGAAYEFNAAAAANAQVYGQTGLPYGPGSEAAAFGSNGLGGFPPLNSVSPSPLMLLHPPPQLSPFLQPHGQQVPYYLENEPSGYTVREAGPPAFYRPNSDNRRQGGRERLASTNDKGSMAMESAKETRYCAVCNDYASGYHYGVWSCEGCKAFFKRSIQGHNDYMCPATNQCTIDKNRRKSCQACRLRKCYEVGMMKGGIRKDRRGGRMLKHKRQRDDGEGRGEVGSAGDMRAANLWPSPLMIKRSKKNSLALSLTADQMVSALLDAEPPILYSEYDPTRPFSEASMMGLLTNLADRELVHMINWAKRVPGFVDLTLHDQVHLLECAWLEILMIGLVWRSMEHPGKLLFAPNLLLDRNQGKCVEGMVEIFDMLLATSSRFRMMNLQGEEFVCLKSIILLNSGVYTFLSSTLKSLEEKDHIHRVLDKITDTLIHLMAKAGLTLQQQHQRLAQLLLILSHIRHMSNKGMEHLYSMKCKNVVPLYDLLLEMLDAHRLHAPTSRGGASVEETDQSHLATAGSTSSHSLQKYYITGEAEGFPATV
Chain of Hepatocyte nuclear factor 4-alpha (Homo sapiens) (P41235 whole entry, looked up): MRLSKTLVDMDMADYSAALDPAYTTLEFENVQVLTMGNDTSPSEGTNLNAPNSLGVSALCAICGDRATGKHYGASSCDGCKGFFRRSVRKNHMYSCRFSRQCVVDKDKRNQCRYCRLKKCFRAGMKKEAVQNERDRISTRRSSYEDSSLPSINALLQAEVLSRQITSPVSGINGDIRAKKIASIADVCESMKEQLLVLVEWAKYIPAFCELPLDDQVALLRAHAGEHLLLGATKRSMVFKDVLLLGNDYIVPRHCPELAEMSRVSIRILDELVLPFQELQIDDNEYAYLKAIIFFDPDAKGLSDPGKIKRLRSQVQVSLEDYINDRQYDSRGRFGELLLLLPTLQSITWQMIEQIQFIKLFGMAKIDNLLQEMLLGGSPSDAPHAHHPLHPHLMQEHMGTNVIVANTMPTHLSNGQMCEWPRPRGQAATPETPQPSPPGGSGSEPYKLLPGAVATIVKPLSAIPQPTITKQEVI
Chain of Oxysterols receptor LXR-alpha (Homo sapiens) (Q13133 whole entry, looked up): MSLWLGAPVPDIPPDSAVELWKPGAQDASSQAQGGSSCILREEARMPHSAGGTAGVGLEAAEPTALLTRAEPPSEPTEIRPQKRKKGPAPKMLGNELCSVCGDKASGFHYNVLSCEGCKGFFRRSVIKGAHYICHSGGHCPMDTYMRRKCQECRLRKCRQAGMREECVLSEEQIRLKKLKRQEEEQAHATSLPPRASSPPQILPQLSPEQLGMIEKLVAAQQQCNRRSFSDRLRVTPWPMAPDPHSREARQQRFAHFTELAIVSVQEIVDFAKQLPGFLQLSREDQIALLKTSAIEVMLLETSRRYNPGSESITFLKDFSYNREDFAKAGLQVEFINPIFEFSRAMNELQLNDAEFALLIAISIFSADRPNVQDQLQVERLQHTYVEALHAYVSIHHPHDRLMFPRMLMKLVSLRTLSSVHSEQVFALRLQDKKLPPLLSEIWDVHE
Chain of X-box-binding protein 1 (Homo sapiens) (P17861 whole entry, looked up): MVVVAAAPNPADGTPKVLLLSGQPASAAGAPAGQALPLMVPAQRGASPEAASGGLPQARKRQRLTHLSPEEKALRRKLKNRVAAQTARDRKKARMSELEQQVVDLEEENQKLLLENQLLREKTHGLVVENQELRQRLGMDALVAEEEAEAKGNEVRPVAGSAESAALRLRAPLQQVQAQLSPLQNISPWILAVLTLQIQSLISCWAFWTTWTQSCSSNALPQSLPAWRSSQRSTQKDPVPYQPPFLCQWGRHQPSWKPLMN
Chain of Steroid hormone receptor ERR1 (Homo sapiens) (P11474 whole entry, looked up, the tested form may be a part): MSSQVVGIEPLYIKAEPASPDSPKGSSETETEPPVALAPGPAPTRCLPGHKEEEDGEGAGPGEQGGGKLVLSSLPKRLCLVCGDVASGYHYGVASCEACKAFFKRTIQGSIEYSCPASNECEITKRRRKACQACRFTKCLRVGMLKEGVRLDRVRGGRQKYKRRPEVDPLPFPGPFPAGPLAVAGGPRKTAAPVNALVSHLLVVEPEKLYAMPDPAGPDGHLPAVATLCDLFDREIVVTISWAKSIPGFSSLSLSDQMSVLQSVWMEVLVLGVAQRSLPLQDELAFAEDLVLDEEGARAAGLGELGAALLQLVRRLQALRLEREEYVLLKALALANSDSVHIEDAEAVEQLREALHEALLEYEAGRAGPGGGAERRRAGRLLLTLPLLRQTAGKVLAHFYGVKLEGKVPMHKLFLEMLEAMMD
Chain of Estrogen-related receptor gamma (Homo sapiens) (P62508 whole entry, looked up, the tested form may be a part): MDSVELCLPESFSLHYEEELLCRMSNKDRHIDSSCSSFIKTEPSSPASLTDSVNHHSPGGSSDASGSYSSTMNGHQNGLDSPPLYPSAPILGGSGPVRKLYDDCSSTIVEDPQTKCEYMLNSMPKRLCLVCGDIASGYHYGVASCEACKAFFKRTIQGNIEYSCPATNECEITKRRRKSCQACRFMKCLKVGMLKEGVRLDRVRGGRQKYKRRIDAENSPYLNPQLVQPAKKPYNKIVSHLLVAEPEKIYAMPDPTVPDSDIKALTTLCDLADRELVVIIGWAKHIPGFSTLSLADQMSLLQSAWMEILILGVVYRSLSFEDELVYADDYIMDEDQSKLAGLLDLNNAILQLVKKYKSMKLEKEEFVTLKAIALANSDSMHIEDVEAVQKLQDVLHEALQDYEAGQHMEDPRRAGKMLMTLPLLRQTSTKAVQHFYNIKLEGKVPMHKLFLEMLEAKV

CCOC(=O)OC(=O)OCC
not listed: [14] | [15] | [16] | [17] | [18]
inactive: all other assays above

Cn1ccnc1
not listed: [5] | [8] | [10] | [18]
inactive: all other assays above

OCCCc1ccccc1
not listed: [5] | [6] | [10] | [11] | [12] | [16]
inactive: all other assays above

CC1OC(=O)C(C)OC1=O (stereo not drawn)
not listed: [6] | [7] | [8] | [14] | [15] | [16] | [17]
inactive: all other assays above

C[Si](C)(C)N[Si](C)(C)C
inactive: [1] | [2] | [3] | [18] | [4] | [9] | [13]

CCN1CN(CC)CN(CC)C1
inactive: [2] | [18] | [15] | [6] | [7] | [8] | [11] | [12] | [13]
active: [1] 132 µM | [4] 162 µM
